# PubChem BioAssay (NCATS)
# Records with an inconclusive call do not appear. A call without a number means that no potency is given here. Active and inactive are the calls of the source. Calls come from the whole dose curve; as a rule, active = well fitted cell-killing curve with a large enough effect; inconclusive = small, poorly fitted or top-dose-only effect, or effect the other way; inactive = no such curve, though single readings can be large or run the other way.
# Assay: Quantitative High-Throughput drug screen in 47 multiple myeloma cell lines against the NCATS MIPE library collection: XG1_PLB cell viability assay (AID 1919866); note: nearly all actives have a fitted effect of over 35% in size
# Conditions: CellTiter-Glo ATP, 48 h; series mostly up to 45.8 µM
# How it was run: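 Cells were exposed to library compounds for 48 hours, after which ATP was measured by CellTiter-Glo. Signal was taken as median relative luminescence units.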
# Potency is the fitted concentration of half-maximal effect.
row,SMILES,Potency
1,CC(N[C@H]1C[C@H]1c1ccccc1)c1ccc2c(c1)OCCO2 (stereo partly specified),inactive
2,Cc1c(N)nc([C@H](CC(N)=O)NC[C@@H](N)C(N)=O)nc1C(=O)N[C@H](C(=O)N[C@@H](C)[C@H](O)[C@@H](C)C(=O)N[C@@H](C(=O)NCCc1nc(-c2nc(C(=O)NCCC[S+](C)C)cs2)cs1)[C@@H](C)O)C(O[C@H]1O[C@H](CO)[C@H](O)[C@@H](O)[C@@H]1O[C@H]1O[C@H](CO)[C@@H](O)[C@H](OC(N)=O)[C@H]1O)c1cnc[nH]1 (stereo partly specified),0.209 µM (active)
3,NC1CC1c1ccccc1 (stereo unspecified),inactive
4,CC(C)(O)C(=O)Nc1ccc([N+](=O)[O-])c(C(F)(F)F)c1,8.33 µM (active)
5,CCOC(=O)c1cncn1[C@H](C)c1ccccc1,inactive
6,CC(O)=C(C#N)C(=O)Nc1cc(Br)ccc1Br,inactive
7,C#CC1(O)CCC2C3CCC4=CC(=O)CCC4(C)C3CCC21C (stereo unspecified),inactive
8,CCOP(=O)(OCC)C(C)NC(=O)N(CCCl)N=O (stereo unspecified),inactive
9,CCC(=O)OC1CCC2C3CCC4=CC(=O)CC[C@@]4(C)C3CC[C@]12C (stereo partly specified),inactive
10,CC(=O)N(C)c1cccc(-c2ccnc3c(C(=O)c4cccs4)cnn23)c1,inactive
11,c1ccc(CCCN2CCN(CCOC(c3ccccc3)c3ccccc3)CC2)cc1,20.9 µM (active)
12,O=C(O)CNC(=O)c1c(O)c2ccccc2n(Cc2ccccc2)c1=O,inactive
13,CN(C)NC(=O)CCC(=O)O,26.4 µM (active)
14,CN(C)[C@@H]1C(=O)C(C(N)=O)=C(O)[C@@]2(O)C(=O)C3=C(O)c4c(O)cccc4[C@@](C)(O)[C@H]3[C@H](O)[C@@H]12,16.6 µM (active)
15,NC1=NC(=O)N2CC12 (stereo unspecified),11.8 µM (active)
16,CCCN1CCO[C@@H]2c3cc(O)ccc3OC[C@@H]21,inactive
17,CC[C@@H](C(N)=O)N1CCCC1=O,23.5 µM (active)
18,C[C@]12CC[C@H](O)CC1=CC[C@H]1[C@H]3CCC(=O)[C@@]3(C)CC[C@@H]12,7.43 µM (active)
19,O=C1C=CC[C@@H]2[C@H]3CCCN4CCC[C@@H](CN12)[C@@H]34,inactive
20,CC1(N2CCC(n3c([C@@H]4CCCNC4)nc4ccccc43)CC2)CCCCCCC1,18.7 µM (active)
21,CCNC(=O)CC1N=C(c2ccc(Cl)cc2)c2cc(OC)ccc2-n2c(C)nnc21 (stereo unspecified),5.9 µM (active)
22,C[C@@H]1CC[C@@]2(OC1)O[C@H]1C[C@H]3[C@@H]4CC=C5C[C@@H](O[C@@H]6O[C@H](CO)[C@@H](O[C@@H]7O[C@@H](C)[C@H](O)[C@@H](O)[C@@H]7O)[C@H](O)[C@@H]6O[C@@H]6O[C@@H](C)[C@H](O)[C@@H](O)[C@@H]6O)CC[C@]5(C)[C@@H]4CC[C@]3(C)[C@@H]1[C@H]2C,2.64 µM (active)
23,COc1ccc2c(c1)[C@]13CCCCC1C(C2)N(C)CC3 (stereo partly specified),inactive
24,C[C@]12Cc3cn[nH]c3C[C@@H]1CC[C@@H]1[C@H]2CC[C@@]2(C)[C@H]1CC[C@]2(C)O,inactive
25,C[C@]12CCC(=O)C(O)=C1CC[C@@H]1[C@H]3CCC(=O)[C@@]3(C)CC[C@@H]12,inactive
26,CC(C)[C@H]1C(=O)N[C@H](CO)Cc2c[nH]c3cccc(c23)N1C,inactive
